KDM5B inh: KDM5B demethylase inhibition | Q9UGL1 | KDM5B demethylase, FDH-coupled NADH fluorescence (FDH is formaldehyde dehydrogenase) | Potency, µM (series often up to 57.7 µM), most hits filed as inhibitors | actives 2.6% (n = 220,000); further: nearly all actives have a fitted effect of over 70% in size
Target sequence (Q9UGL1 whole entry, looked up): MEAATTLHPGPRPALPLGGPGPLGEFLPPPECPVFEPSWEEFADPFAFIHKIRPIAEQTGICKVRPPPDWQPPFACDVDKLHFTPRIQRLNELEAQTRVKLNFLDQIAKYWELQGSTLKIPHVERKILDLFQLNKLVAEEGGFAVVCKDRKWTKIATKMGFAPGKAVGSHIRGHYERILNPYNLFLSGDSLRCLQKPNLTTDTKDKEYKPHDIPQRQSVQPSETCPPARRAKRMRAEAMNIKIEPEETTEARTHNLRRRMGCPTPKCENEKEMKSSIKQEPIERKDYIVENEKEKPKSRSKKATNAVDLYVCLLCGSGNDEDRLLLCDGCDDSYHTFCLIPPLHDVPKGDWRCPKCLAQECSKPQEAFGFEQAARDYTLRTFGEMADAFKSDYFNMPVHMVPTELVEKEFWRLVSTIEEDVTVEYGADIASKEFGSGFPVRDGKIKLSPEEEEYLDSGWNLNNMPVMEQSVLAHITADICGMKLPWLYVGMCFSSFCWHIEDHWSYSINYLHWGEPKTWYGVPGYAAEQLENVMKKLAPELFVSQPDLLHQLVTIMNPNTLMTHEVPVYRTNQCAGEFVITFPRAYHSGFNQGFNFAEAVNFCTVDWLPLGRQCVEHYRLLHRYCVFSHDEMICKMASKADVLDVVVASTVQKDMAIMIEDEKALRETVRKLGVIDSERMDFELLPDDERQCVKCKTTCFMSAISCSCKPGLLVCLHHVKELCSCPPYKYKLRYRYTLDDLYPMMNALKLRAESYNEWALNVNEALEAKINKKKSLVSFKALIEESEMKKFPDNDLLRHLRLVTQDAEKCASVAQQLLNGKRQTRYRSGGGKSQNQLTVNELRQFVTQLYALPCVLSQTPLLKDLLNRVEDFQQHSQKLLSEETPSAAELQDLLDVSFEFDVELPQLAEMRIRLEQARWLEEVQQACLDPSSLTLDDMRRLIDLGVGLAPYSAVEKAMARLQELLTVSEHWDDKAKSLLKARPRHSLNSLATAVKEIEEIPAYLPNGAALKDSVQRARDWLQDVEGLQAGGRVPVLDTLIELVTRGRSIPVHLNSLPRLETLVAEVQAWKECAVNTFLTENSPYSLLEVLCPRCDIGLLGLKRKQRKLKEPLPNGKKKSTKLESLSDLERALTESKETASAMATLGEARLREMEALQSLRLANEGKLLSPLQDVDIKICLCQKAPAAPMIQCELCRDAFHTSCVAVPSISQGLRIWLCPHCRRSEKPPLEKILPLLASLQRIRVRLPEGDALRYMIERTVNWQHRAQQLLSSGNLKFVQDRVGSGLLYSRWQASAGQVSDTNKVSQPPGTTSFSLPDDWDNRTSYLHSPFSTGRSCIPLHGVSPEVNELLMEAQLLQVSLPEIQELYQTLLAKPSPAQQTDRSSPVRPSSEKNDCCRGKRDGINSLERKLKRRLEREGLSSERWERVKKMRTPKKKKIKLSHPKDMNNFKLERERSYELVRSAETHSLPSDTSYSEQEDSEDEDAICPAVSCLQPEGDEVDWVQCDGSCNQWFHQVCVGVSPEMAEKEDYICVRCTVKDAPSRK
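Here, H3K4me3 peptide (12.5 µM in substrate mix) is demethylated by KDM5BΔAP, 200 nM final, after 10 min compound exposure. Formaldehyde product is coupled through FDH (0.25 U/mL in mix) to NADH fluorescence; 30-min ΔRFU feeds dose-response curves.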
HEK293 viab: cell viability loss counter-screen; AID 1671193; actives 0.12% (n = 150,000); Potency, µM (doses to about 57.1 µM), most hits filed as cytotoxic; HEK-293-SNCA-luc viability, GF-AFC fluorescence, 24 h; further: nearly all actives have a fitted effect of over 30% in size
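HEK-293-SNCA-luc cells (1500/well) plated 24 h, then exposed 24 h to a dilution series; GF-AFC added 30 min at 37C, fluorescence 405/540 nm; normalised to medium-only and DMSO wells, Hill fit.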
IP6K1 inh: IP6K1 kinase inhibition | Q92551 | IP6K1 kinase, ADP-Glo luminescence, 2 h; stronger effect = lower value | activity change, % (series mostly up to about 58 µM) | actives 0.81% (n = 140,000); in the data active means activity change below about -25%
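ADP-Glo luminescence measures ADP made by human IP6K1 during a 2 h RT reaction with ATP/IP6 (mix at 1.3 mM/130 uM); top library doses 57.5 and 19.1 uM final.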
SNCA expr inh: SNCA gene expression inhibition; HEK-293 SNCA-luciferase knock-in, luminescence, 24 h; Potency, µM (titrated, usually from 57.2 µM), actives largely listed as inhibitors; actives 0.17% (n = 140,000); AID 1671194; further: nearly all actives have a fitted effect of over 45% in size
Each line names hits and unclear results; the compound was inactive in the other large screens; ! = not active in a repeat. Sampled rows, rich in hits. Any-hit rate of the full collection: about 2.9%. Unless noted, the call rests on the fitted dose curve; in most records, active means well fitted curve in the direction sought with a large enough effect; inconclusive means small, poorly fitted or top-dose-only effect, or another doubt; inactive means no such curve, though single readings can be large; an effect the other way counts as inactive or inconclusive.

COc1cccc(-c2cc3c(ccn3Cc3cccnc3)c(C3=CCOCC3)n2)c1OC	KDM5B inh 28µM
O=C(c1nc(-c2ccc(Cl)cc2)c2ccccn12)N1CCN(c2ncccn2)CC1	KDM5B inh 25.1µM
COc1cccc(C(=O)N[C@@H]2CN(c3ccccn3)C[C@H]2CN(C)C)c1	KDM5B inh 28µM
COc1ccc(C(=O)NCc2nnc3cc(-c4nc(C(C)C)no4)ccn23)cc1F	KDM5B inh 10µM
OCCCNC(=S)Nc1ccc(Br)cc1	none (no result: HEK293 viab, IP6K1 inh, SNCA expr inh)
CNc1ncccc1C(=O)N[C@H](c1cccs1)C1CC(O)C1 (stereo partly drawn)	KDM5B inh 28µM
C[C@H](C(=O)NCCN1CCOCC1)C1CC[C@@]2(C)Cc3sc(-c4ccccc4)nc3[C@@H](C)[C@@H]2[C@H]1O (stereo partly drawn)	KDM5B inh 25µM, SNCA expr inh 0.79µM
COc1ccccc1N1CCCc2ncc(C(=O)N(C)Cc3ccccc3)cc21	KDM5B inh 35µM
CC(C)CNc1ccc2c(n1)C(C)(C(=O)N1CCC1)CN(Cc1ccccc1)C2 (stereo not drawn)	KDM5B inh 28.2µM, HEK293 viab inconclusive
O=C(NC1CCc2nn(CC3CC3)c(=O)n2CC1)c1ccc[nH]c1=O (stereo not drawn)	KDM5B inh 28µM
Cc1cccc(-c2nc3ccc(C(=O)NCCc4ccccc4)cc3o2)n1	none (no result: KDM5B inh)
CCOCCCNCc1cccc(C)c1	none (no result: HEK293 viab, IP6K1 inh, SNCA expr inh)
COc1ccc(-c2cccc(CCOc3cnc4c(ccn4CC(=O)O)c3)c2)c(F)c1	KDM5B inh inconclusive
O=C1Cc2c(-c3ccc(N4CCOCC4)cc3)n[nH]c2CN1CCc1ccncc1	KDM5B inh 22µM
CN1CCN(Cc2ccc(NC(=O)Nc3ccc(Oc4cc(NC(=O)C5CC5)ncn4)cc3)cc2C(F)(F)F)CC1	HEK293 viab inconclusive, SNCA expr inh 0.48µM (no result: KDM5B inh)
CC(C)c1noc(-c2cccn3c(CNC(=O)c4ccc(Cl)cc4)nnc23)n1	KDM5B inh 25.1µM
O=C(COc1ccc(F)cc1)NCC(=O)N1CCN(c2ccccn2)CC1	KDM5B inh 25µM
Cc1ccc(-c2c(C(=O)CCl)n(CCCO)c3ncnc(N)c23)cc1	HEK293 viab 24µM (no result: KDM5B inh, SNCA expr inh)
COc1ccc([C@@H](NC(=O)c2ccc3cccc(F)c3n2)C2CC(O)C2)cn1 (stereo partly drawn)	KDM5B inh 22.4µM
COc1ccc(CCNC(=O)c2cc(-c3ccc(C(F)(F)F)cc3)nc3c2cnn3C)cc1	none (no result: KDM5B inh, HEK293 viab, SNCA expr inh)
Cc1ccsc1C(=O)NC1CCc2nn(CC3CC3)c(=O)n2CC1 (stereo not drawn)	none
Cc1nc(N(C)C)ncc1C(=O)N[C@@H]1CCNC[C@H]1O	KDM5B inh 14µM
COc1ccc(OC)c(NC(=O)Cn2c(-c3ccc(F)cc3)nc(C)c(CCO)c2=O)c1	KDM5B inh 20µM
Cc1noc(-c2ccn3c(CNC(=O)c4ccco4)nnc3c2)n1	KDM5B inh 28.2µM
CCc1nc(-c2c3n(c(=O)n(Cc4cc(=O)n5ccccc5n4)c2=O)CCCC3)no1	KDM5B inh 22µM
Cc1ccccc1-c1cn[nH]c1C1CCN(C(=O)c2cnn3ccccc23)CC1	KDM5B inh 22µM
Cc1cn2nc(C(=O)NCc3cccc(Cl)c3)cc2c(N2CCSCC2)n1	KDM5B inh 14µM
COc1ccc(CNC(=O)N[C@@H]2CN(c3ncccn3)C[C@H]2CN(C)C)cc1	KDM5B inh 28µM
O=[S+]([O-])(Nc1nncs1)c1ccc2c(c1)OCCN(Cc1cccs1)C2	none
CN(C)c1ccc(S(=O)(=O)N2CCCCC2)cc1NCC(=O)Nc1ccc(N2CCCC2)cc1	none (no result: HEK293 viab, IP6K1 inh, SNCA expr inh)
O=C(NC1CCN(c2cc(-c3cccs3)[nH]n2)CC1)c1ccc(F)c(F)c1	none
CSc1ccc(/C=C2\CCC(C3CCCC3)C2=O)cc1 (stereo not drawn)	none (no result: HEK293 viab, IP6K1 inh, SNCA expr inh)
CN(C)c1cccc(-c2nc(C3CC(=O)N(c4ccc(F)cc4)C3)no2)c1 (stereo not drawn)	KDM5B inh 35µM
CC(C)(C)NS(=O)(=O)c1ccc(NC(=O)C2c3ccccc3Oc3ccccc32)cc1	none (no result: HEK293 viab, IP6K1 inh, SNCA expr inh)
C=CCCC(CN1CCCOCC1)Oc1ccc2cccc(OC)c2n1 (stereo not drawn)	KDM5B inh 32µM
O=C(CCl)Nc1cccc(NC2=NS(=O)(=O)c3ccccc32)c1	HEK293 viab 30µM (no result: KDM5B inh, SNCA expr inh)
COc1ccccc1N1CCCc2ncc(C(=O)NCCc3ccccc3)cc21	KDM5B inh inconclusive
COc1ccc(C(=O)NCC(=O)N2CCN(c3ccccn3)CC2)c(C)c1	KDM5B inh 22µM
C=CCNC(=O)c1cnn2ncccc12	KDM5B inh 32µM
COc1cc(OC)c(NC(=O)Cn2ccn3nc4c(c3c2=O)CCCC4)cc1Cl	KDM5B inh inconclusive
CSc1ccc(C(=O)N2CC(=O)N(Cc3cccc(F)c3)CC(O)C2)cc1 (stereo not drawn)	none (no result: KDM5B inh, HEK293 viab, SNCA expr inh)
Cc1cc(OCC(=O)Nc2ccc3[nH]ncc3c2)ccc1Cl	none (no result: HEK293 viab, IP6K1 inh, SNCA expr inh)
COC[C@@H]1CCCN1Cc1cc2ccc(C)cc2nc1-c1ccc(OC)cc1	KDM5B inh 22µM
Cn1c(=O)n(-c2ccc3c(c2)OCO3)c2nc(-c3ccc(Cl)cc3)nc(C(N)=O)c21	KDM5B inh inconclusive, SNCA expr inh 32µM
O=C(Cc1c[nH]c2ncc(-c3cccnc3)cc12)Nc1ccc(F)cc1	none
O=C(Nc1cccc(F)c1)c1cccn2c(-c3ccc(F)cc3)nnc12	none (no result: HEK293 viab, IP6K1 inh, SNCA expr inh)
COC(=O)c1sccc1NC(=O)N1CCCC1c1noc(COc2ccc(F)cc2)n1 (stereo not drawn)	KDM5B inh 32µM
O=C(Nc1cccc(F)c1)c1nc2ccccc2nc1N1CCCCC1	none (no result: HEK293 viab, IP6K1 inh, SNCA expr inh)
Cc1cc(C)c2c(C)c(C(=O)NCC(c3ccco3)N3CCOCC3)oc2c1 (stereo not drawn)	none (no result: HEK293 viab, IP6K1 inh, SNCA expr inh)
O=C(Cn1cccc1-c1nc(-c2ccc3c(c2)OCO3)no1)N1CCCc2ccccc21	KDM5B inh 32µM, HEK293 viab inconclusive
O=c1cnc2cnc(N3CCOCC3)nc2n1Cc1ccc(F)cc1	none (no result: KDM5B inh, IP6K1 inh)
COCCNC(=O)CNC(=O)c1ccc(-c2cccc(C(F)(F)F)c2)cc1	none (no result: KDM5B inh)
Cc1nn(CC(=O)NCc2ccc(F)cc2F)c(=O)c2nc(-c3ccccc3)sc12	KDM5B inh 32µM
Cc1cn2nc(C(=O)NCc3ccccc3C(F)(F)F)cc2c(N2CCCC2)n1	KDM5B inh 14µM
COc1ccc2c(c1)C(COCc1ccc(C(=O)O)cc1)=CC(C)(C)CO2	none (no result: KDM5B inh, HEK293 viab, SNCA expr inh)
O=c1c2c(n(Cc3cccnc3)n1CCc1ccccc1)CN(CC1CCOC1)CC2 (stereo not drawn)	KDM5B inh 35µM
Fc1ccc(-c2nnc3ccc(NCCc4ccccn4)nn23)nc1	KDM5B inh 40µM
O=C(NCc1ccc(Cl)cc1)c1cccn2cncc12	KDM5B inh inconclusive, HEK293 viab inconclusive
O=C(c1cccs1)N(c1ccccc1)C1C=CS(=O)(=O)C1 (stereo not drawn)	none (no result: HEK293 viab, IP6K1 inh, SNCA expr inh)
